Here are results for 9 compounds from the supplement of paper PMC7801607.

One assay relates to CHO. In words: % viability of CHO cells (MTT); higher = less toxic. To be noted: 48 h. An outline of the steps: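 For 48 h, attached CHO cells (10^6 cells/well, 200 µL, seeded the night before) were kept in fresh medium carrying compound at 2 or 20 µM. A colorimetric tetrazolium (MTT) assay then gave survival as percent viability versus untreated cells.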
In the next assay the test system is HepG2-A16-CD81. The experiment in a line: % inhibition of HepG2 viability (CellTiter-Glo); higher = more toxic. To be noted: 5 µM. (ATP-based viability assays read luminescence as a measure of living cells.)
The subject of assay [1] is Plasmodium falciparum NF54 stage IV/V gametocytes. In words: % inhibition of gametocyte viability (PrestoBlue); higher = more inhibition. The note with it: 48 h. An outline of the steps:
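Stage IV/V NF54 gametocytes at 2% gametocytaemia and 5% haematocrit (100 µL/well) were treated with compound at 1 or 5 µM and incubated for 48 h at 37 °C under stationary, hypoxic conditions. PrestoBlue (10 µL) was then added for 2 h, and fluorescence at 612 nm was read on 70 µL of transferred supernatant. Percent inhibition of gametocyte viability was normalised to vehicle and kill controls within one run.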

Assay [2] concerns Plasmodium falciparum NF54 asexual blood stage. The experiment in a line: % inhibition of asexual blood stage proliferation (pLDH); higher = more inhibition. The note with it: 72 h. An outline of the steps:
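Plasmodium falciparum NF54 ring-stage cultures (1% haematocrit, 2% parasitaemia) were incubated with compound at 2 or 20 µM for 72 h at 37 °C under 4% CO2, 3% O2 and 93% N2. Survival was read at 620 nm with the parasite lactate dehydrogenase assay. Results were reported as percent inhibition of asexual proliferation relative to controls.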

The test system of assay [3] is Plasmodium falciparum NF54 stage IV/V gametocytes. The experiment in a line: % inhibition of gametocyte viability (ATP bioluminescence); higher = more inhibition. To be noted: 24 h. An outline of the steps: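 Stage IV/V NF54 gametocytes from density gradients (30,000 per well, 96-well plates) were incubated with compound at 1 or 5 µM for 24 h at 37 °C. A single run supplied percent inhibition of gametocyte viability, based on ATP measured with Promega BacTiter Glo and normalised to control wells.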

Assay [4] shares this test system. The experiment in a line: % inhibition of gametocyte viability (luciferase reporter); higher = more inhibition. The note with it: 48 h. An outline of the steps:
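Percent inhibition was normalised to controls from a single run. Stage IV/V gametocytes of the NF54-Pfs16-GFP-Luc line, at 2% gametocytaemia and 2% haematocrit, were exposed to compound at 1 or 5 µM for 48 h at 37 °C under stationary, hypoxic conditions. Luminescence was then read from 30 µL lysate mixed with 30 µL Promega luciferin substrate on a GloMax-Multi+ reader with 10 s integration.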
(In general: A reporter such as luciferase makes a cellular process visible.)

Assay [5] has as its system Plasmodium berghei ANKA liver stage in HepG2-A16-CD81. The experiment in a line: % inhibition of liver stage parasite viability (luciferase); higher = more inhibition. The note with it: 5 µM; 48 h. Here is the method: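 Single-concentration screen of the MMV Pandemic Response Box. P. falciparum NF54 asexual blood stages: pLDH assay, 72 h at 37 °C, 2 and 20 µM, n=2. Stage IV/V gametocytes (NF54): luciferase reporter (NF54-Pfs16-GFP-Luc, 48 h), ATP bioluminescence (24 h) and PrestoBlue (48 h) at 1 and 5 µM, n=1. P. berghei liver stage (luciferase in HepG2-A16-CD81, 48 h post infection) at 5 µM, n=4. All normalised to DMSO and kill controls as % inhibition.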
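Throughout, for % inhibition of HepG2 viability (CellTiter-Glo): HepG2-A16-CD81 hepatoma cells plated as in the liver-stage assay but without sporozoites, with DMSO wells as negative and 25 µM puromycin as positive control.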

With `CC(C)(C)NC(=O)N[C@H](C(=O)N1C[C@H]2[C@@H]([C@H]1C(=O)NC(CC1CCC1)C(=O)C(N)=O)C2(C)C)C(C)(C)C` (stereo partly drawn), the “% viability of CHO cells” value was 108% with CHO (2 µM) and 50.4% in the assay with CHO (20 µM). Moreover, the “% inhibition of HepG2 viability” value with HepG2-A16-CD81 was found to be 9.51%. The “% inhibition of gametocyte viability” value in assay [1] (1 µM) is 4.37%; in assay [1] (5 µM), 8.14%; in assay [3] (1 µM) it was less than 0%; in assay [3] (5 µM) it was less than 0%; in assay [4] (1 µM), less than 0%; in assay [4] (5 µM), less than 0%. The “% inhibition of asexual blood stage proliferation” value was determined as 36.6% in assay [2] (2 µM) and 73.7% in assay [2] (20 µM). The “% inhibition of liver stage parasite viability” value in assay [5] was -15.2%.
For `CC[N+]1(C/C2=C/CCCCCC2)CCC(NC(=O)C2c3cc(Cl)ccc3Oc3ccc(Cl)cc32)CC1` (stereo not drawn), the “% viability of CHO cells” value in the assay on CHO (2 µM) stood at 100%; with CHO (20 µM) it was 75.9%. In addition, in the assay on HepG2-A16-CD81, the “% inhibition of HepG2 viability” value is 7.74%. The “% inhibition of gametocyte viability” value in assay [1] (1 µM) is less than 0%; in assay [1] (5 µM), 41.9%; in assay [3] (1 µM), less than 0%; in assay [3] (5 µM) it was 44%; in assay [4] (1 µM) it was 7.3%; in assay [4] (5 µM), 34%. Moreover, the “% inhibition of asexual blood stage proliferation” value came out at 21.8% in assay [2] (2 µM) and 101% in assay [2] (20 µM). Besides, in assay [5], the “% inhibition of liver stage parasite viability” value was found to be 6.03%.
Turning to `CCCNc1ccc(S(=O)(=O)Nc2cc(C)on2)cc1`, the “% viability of CHO cells” value in the assay on CHO (2 µM) came out at 93.3%; in the assay with CHO (20 µM) it was 116%. Also, in the assay on HepG2-A16-CD81, the “% inhibition of HepG2 viability” value is -1.94%. The “% inhibition of gametocyte viability” value is -0.214% in assay [1] (1 µM); 6.51% in assay [1] (5 µM); 0.832% in assay [3] (1 µM); less than 0% in assay [3] (5 µM); less than 0% in assay [4] (1 µM); less than 0% in assay [4] (5 µM). The “% inhibition of asexual blood stage proliferation” value in assay [2] (2 µM) is 1.93%; in assay [2] (20 µM) it was -9.2%. The “% inhibition of liver stage parasite viability” value in assay [5] is 32.4%.
Take `CCCCCCCCCN1C[C@@H](O)[C@H](O)[C@@H](O)[C@@H]1CO`: the results for the “% viability of CHO cells” value with CHO (2 µM) and in the assay with CHO (20 µM) were 94.1% and 58.9%, respectively. For the same compound, in the assay on HepG2-A16-CD81, the “% inhibition of HepG2 viability” value amounted to 4.62%. Moreover, the “% inhibition of gametocyte viability” value is less than 0% in assay [1] (1 µM); 3.2% in assay [1] (5 µM); less than 0% in assay [3] (1 µM); less than 0% in assay [3] (5 µM); 2.02% in assay [4] (1 µM); 2.49% in assay [4] (5 µM). Further, the “% inhibition of asexual blood stage proliferation” value was found to be 38.4% in assay [2] (2 µM) and 25.3% in assay [2] (20 µM). In addition, the “% inhibition of liver stage parasite viability” value in assay [5] is -1.14%.
As to `CC(C)Oc1ccc(-n2cnc3cc(/C=C\c4ccc(C(C)(C)O)cc4)ccc32)cc1`, the figures for the “% viability of CHO cells” value in the assay on CHO (2 µM) and in the assay on CHO (20 µM) were 113% and 115%, respectively. Besides, the “% inhibition of HepG2 viability” value with HepG2-A16-CD81 worked out at 5.08%. Also, the “% inhibition of gametocyte viability” value in assay [1] (1 µM) is 30.8%; in assay [1] (5 µM) it was 32.2%; in assay [3] (1 µM), less than 0%; in assay [3] (5 µM), less than 0%; in assay [4] (1 µM) it was less than 0%; in assay [4] (5 µM) it was less than 0%. Besides, the “% inhibition of asexual blood stage proliferation” value in assay [2] (2 µM) amounted to 25.6%; in assay [2] (20 µM) it was 54.7%. Also, the “% inhibition of liver stage parasite viability” value in assay [5] worked out at 20.4%.
Turning to `CCCCC(CC)CNC(=N)NC(=N)NCCCCCCNC(=N)NC(=N)NCC(CC)CCCC` (stereo not drawn), the “% viability of CHO cells” value in the assay with CHO (2 µM) worked out at 101%; in the assay with CHO (20 µM), 124%. Further, the “% inhibition of HepG2 viability” value in the assay on HepG2-A16-CD81 worked out at 57.5%. The “% inhibition of gametocyte viability” value in assay [1] (1 µM) worked out at 44.5%; in assay [1] (5 µM), 79.2%; in assay [3] (1 µM), 66.4%; in assay [3] (5 µM) it was 93.8%; in assay [4] (1 µM), 98.7%; in assay [4] (5 µM), 100%. In addition, the figures for the “% inhibition of asexual blood stage proliferation” value in assay [2] (2 µM) and in assay [2] (20 µM) were 92.1% and 87.5%, respectively. The “% inhibition of liver stage parasite viability” value in assay [5] worked out at 74%.
On to `CCNC(=O)Nc1cc2c(-c3ccnc(C)c3)ccc(CNC(=O)OC)c2cn1`, for which the “% viability of CHO cells” value with CHO (2 µM) turned out to be 92.8%; in the assay on CHO (20 µM) it was 58.1%. Further, the “% inhibition of HepG2 viability” value with HepG2-A16-CD81 came to 5.56%. In addition, the “% inhibition of gametocyte viability” value in assay [1] (1 µM) was less than 0%; in assay [1] (5 µM), 27.4%; in assay [3] (1 µM), less than 0%; in assay [3] (5 µM), less than 0%; in assay [4] (1 µM), less than 0%; in assay [4] (5 µM) it was 5.9%. The “% inhibition of asexual blood stage proliferation” value in assay [2] (2 µM) was determined as 0.638%; in assay [2] (20 µM), 33.7%. For the same compound, in assay [5], the “% inhibition of liver stage parasite viability” value came out at 25.9%.
In the case of `CCc1ccc(C2CC(C(F)(F)F)n3ncc(C(=O)NCc4ccc(OC)cc4)c3N2)cc1` (stereo not drawn), the “% viability of CHO cells” value with CHO (2 µM) came to 83%; in the assay with CHO (20 µM), 61.2%. For the same compound, the “% inhibition of HepG2 viability” value with HepG2-A16-CD81 stood at 8.05%. For the same compound, the “% inhibition of gametocyte viability” value in assay [1] (1 µM) was less than 0%; in assay [1] (5 µM) it was 34.6%; in assay [3] (1 µM) it was 2.93%; in assay [3] (5 µM), 4.83%; in assay [4] (1 µM), less than 0%; in assay [4] (5 µM), 6.49%. For the same compound, the “% inhibition of asexual blood stage proliferation” value in assay [2] (2 µM) stood at 37.2%; in assay [2] (20 µM) it was 67.7%. In assay [5], the “% inhibition of liver stage parasite viability” value stood at 32.1%.
For `Cc1[nH]c2ccccc2c1CC(=O)N[C@@H](Cc1ccccc1)C(=O)N(C)c1ccccc1`, the “% viability of CHO cells” value in the assay on CHO (2 µM) turned out to be 80.4%; in the assay with CHO (20 µM), 56%. For the same compound, the “% inhibition of HepG2 viability” value in the assay with HepG2-A16-CD81 was 4.27%. Besides, the “% inhibition of gametocyte viability” value was 25.2% in assay [1] (1 µM); 23.6% in assay [1] (5 µM); 6.25% in assay [3] (1 µM); less than 0% in assay [3] (5 µM); 1.82% in assay [4] (1 µM); 1.07% in assay [4] (5 µM). In addition, the “% inhibition of asexual blood stage proliferation” value in assay [2] (2 µM) is -9.75%; in assay [2] (20 µM) it was 76.5%. The “% inhibition of liver stage parasite viability” value in assay [5] is 8.84%.
